# PubChem BioAssay AID845 (Columbia University Molecular Screening Center, 2007)
# Screen size: about 94,000 compounds; about 390 (0.41%) were called active. The sample as a whole holds a higher share of actives than the screen did. Values without a mark were called inactive.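 Rule for the calls: active = cell count reduction more than 3 SD above the screen-wide mean (cut at about 70% in these data); inactive = the rest.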
# Assay: cytotoxicity in IL-1B stimulated HUVEC, primary screen, cytotoxicity control for IL-1B NFkB translocation project, imaging, Hoechst nuclear count, IL-1B stimulus (AID 845);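 note: normalized per plate to untreated control cells as the no-loss baseline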
# Settings: HUVEC cell count loss, at 2 µM, stronger effect = higher value
row,Compound,cell count reduction
1,CCCc1ccc(OCC(=O)NNC(=S)NC(=O)c2ccco2)cc1,-2.4%
2,C=CCOc1ccc(Cl)cc1CNCCCN1CCOCC1,6.4%
3,COc1ccc(C(C#N)Nc2ccc(C)cc2)cc1 (configuration not stated),-28.6%
4,Cc1c(C(=O)NCc2ccccc2)cnn1-c1ccccc1,-8.5%
5,COc1ccc(OC)c(C(=O)CSc2nnc(-c3cccs3)o2)c1,-23.7%
6,COc1cc(/C=N/O)cc(Br)c1OCc1cccc(Cl)c1,-29.3%
7,CCOC(=O)C(C)n1cnc2sc(C)c(C)c2c1=O (configuration not stated),-9.7%
8,Cc1cccn2c(=O)c(/C=C(\C#N)S(=O)(=O)c3ccc(Cl)cc3)c(N3CCC(C(N)=O)CC3)nc12,28.1%
9,Cc1nc2c(-c3ccccc3)c(C)[nH]n2c(=O)c1Cl,86.7% (active)
10,O=C(Nc1nnc(SCc2ccccc2)s1)c1ccco1,-6.4%
11,O=C(O)CCCCc1nc2ccccc2s1,0.3%
12,CCCC(=O)C1CCN(Cc2ccccc2)CC1,-26.8%
13,Cc1cc([N+](=O)[O-])c(N2CCC[C@@H]2C(=O)O)c([N+](=O)[O-])c1,-39.6%
14,COc1ccc(Nc2nc(-c3ccccc3)cs2)cc1,3.5%
15,Cc1cc(Oc2ccccc2)nc(N2CCOCC2)n1,-31.8%
16,CNC(=O)c1c(NC(NC(=O)c2ccco2)C(=O)c2ccc(Cl)cc2)sc2c1CCCC2 (configuration not stated),9.9%
17,CC(C)CNS(=O)(=O)c1ccc(OCC(=O)Nc2ccc3c(c2)OCO3)c(Cl)c1,-38.8%
18,CCCC(=O)C1=C(N(C)c2ccccc2)CC(C)(C)C(C(=O)OC)C1=O (configuration not stated),87.1% (active)
19,CCOc1ccccc1C1NC(=O)NC(C)=C1C(=O)OCc1ccco1 (configuration not stated),4.9%
20,CCC(C(=O)NCc1ccc(OC)cc1)n1nc(C)n2c(cc3occc32)c1=O (configuration not stated),9.6%
21,Cc1ccccc1CSCCNC(=O)c1ccc(Cl)c(S(=O)(=O)N2CCOCC2)c1,-18.7%
22,O=C(Cc1ccc(S(=O)(=O)N2CCCC2)s1)NC1CCCCCC1,-2.6%
23,CCOc1cc(NC(=O)c2cnccn2)c(OCC)cc1NC(=O)c1ccc(C)cc1,-42.4%
24,O=[N+]([O-])c1ccc(Oc2ccc(F)cc2Br)c2ccncc12,5.4%
25,COc1ccc(-c2cc(C(=O)NCc3ccco3)no2)cc1OC,3%

row,Compound,cell count reduction
1,Cc1ccccc1OCC(=O)NCC(=O)OCC(=O)c1ccc2ccccc2c1,13%
2,COCC(C)NC(=O)c1ccc(-n2nc(C(F)(F)F)cc2-c2cccs2)cc1 (configuration not stated),-9.2%
3,O=[N+]([O-])c1ccccc1/C=N/n1c(COc2ccccc2)n[nH]c1=S,-18.2%
4,O=C(Nc1cccn(Cc2c(Cl)cccc2Cl)c1=O)c1ccc(Cl)cc1,-1.3%
5,COc1ccc(/C=C(/NC(=O)c2ccc(C)cc2)c2nc3ccccc3[nH]2)cc1OC,-9.1%
6,O=C(c1ccc(CN2CCOCC2)cc1)N1CCN(c2ccccc2F)CC1,2.7%
7,CCn1c(=O)c(=O)n(CC)c2cc(S(=O)(=O)N3CCc4ccccc43)ccc21,14.3%
8,CCCC(O)(c1ccc(OC)cc1)C(CN(C)C)c1ccccc1 (configuration not stated),-16.3%
9,CCc1ccc(CNC(=O)CCc2nc(-c3cccs3)no2)cc1,5.9%
10,CC(C)C(C)NC(=O)COc1ncnc2ccccc12 (configuration not stated),-6.1%
11,O=C(NC1=NCCS1)[C@H](Cc1ccccc1)N1C(=O)c2ccccc2C1=O,-5.1%
12,O=C(NCc1cccnc1)Nc1ccccc1F,30.7%
13,O=C(c1ccccc1-c1ccccc1)N1CCOCC1,-0.4%
14,Cc1ccc(Nc2nnc(SCc3ccccc3)s2)cc1,22.5%
15,CCOC(=O)c1c(NC(=O)/C=C/c2ccco2)sc(C)c1C,-43.8%
16,Cc1ccc(SCC2=NNC(=O)C2)cc1,-29.7%
17,Cn1c(=O)c2c(ncn2CC(COCc2ccccc2Cl)OCc2ccccc2Cl)n(C)c1=O (configuration not stated),8.7%
18,O=C(NCC(=O)N(Cc1cccs1)C(C(=O)NC1CCCCC1)c1ccco1)c1cccs1 (configuration not stated),24.1%
19,c1cnc(Nc2nc(-c3ccc4ccccc4c3)cs2)nc1,22.7%
20,CCOC(=O)c1c(NC(=O)CSc2nnc(C)c(=O)[nH]2)sc2c1CCC2,-24.4%
21,Cc1ccc(Oc2ccc3c(c2)C(=O)N(c2cccc4cccnc24)C3=O)cc1,-63.9%
22,CC(=O)C1=C(C)NC(=O)NC1c1cc(Br)ccc1OCC#N (configuration not stated),-86.7%
23,COc1ccc(-c2cc(C(=O)n3cnc4ccccc43)c3ccccc3n2)cc1,-10%
24,COc1ccc(S(=O)(=O)N2CCCC(C(=O)N3CCN(C)CC3)C2)cc1C (configuration not stated),-33.6%
25,O=C(NCCN1CCN(Cc2ccccc2)CC1)c1cc2c(=O)[nH]c3ccccc3c2s1,26.5%

row,Compound,cell count reduction
1,CC(=O)Nc1ccc(N2C(=O)C3C4CC(=O)C(c5ccccc54)C3C2=O)cc1 (configuration not stated),-15.5%
2,CCOC(=O)c1ccc2c(c1)nc(C)n2CC,8.9%
3,CCc1c(O)nc(SCC(=O)Nc2ccccc2)n(C(C)CC)c1=O (configuration not stated),-2.8%
4,Cc1ccc(O/C=C2\OC(=O)c3ccccc32)cc1,-34.7%
5,O=c1[nH]n(-c2cccc(Cl)c2)c2ncccc12,-27.9%
6,Nc1ccc(C(=O)OCC(=O)NC2CCCc3ccccc32)cc1[N+](=O)[O-] (configuration not stated),-106%
7,COc1ccc(-c2nnc(SCC(=O)c3ccc4c(c3)OCCO4)o2)cc1,-13.4%
8,Cc1cc(C)c(OCC(=O)N/N=C/c2ccco2)c(C)c1,19.3%
9,CCOC(=O)COc1ccc(Cl)cc1C1NC(=O)NC(C)=C1C(C)=O (configuration not stated),87.6% (active)
10,COc1ccc(/C=N\NC(=O)c2sc(N)nc2C)cc1OC,-1.3%
11,Cc1ccc(S(=O)(=O)N(c2cccc(C)c2)C2CCS(=O)(=O)C2)cc1 (configuration not stated),5.1%
12,COc1cc(C)nc(N2CCCC(C(=O)NCC(C)C)C2)n1 (configuration not stated),-46.9%
13,CCOc1ccc(CN2CCCN(C)CC2)cc1,-10.1%
14,Cc1c(Br)c([N+](=O)[O-])nn1C(C)C(=O)Nc1nccs1 (configuration not stated),4.9%
15,Cc1ccc(-c2csc(SCC(=O)Nc3cc(C)on3)n2)cc1,8.8%
16,CCCOC(=O)Nc1sc2c(c1C(=O)OCC)CCC2,11.4%
17,CCOc1ccc(NC(=O)Nc2cc(C)ccc2OC)cc1,-41.8%
18,CCOCC(=O)Nc1sc2c(c1C(=O)OCC)CCCC2,92% (active)
19,O=C(NCc1ccc(Cl)cc1)c1cc(=O)nc2sc(-c3ccccc3)nn12,-3.6%
20,O=c1[nH][nH]c(C(F)(F)F)c1C=NCc1ccccc1Cl,86.3% (active)
21,CCn1nnnc1SCC(=O)c1ccc(C)cc1C,-33.9%
22,Cc1cc(-c2ccccc2)n2nc(C)c(-c3ccccc3)c2n1,-18.8%
23,O=C1c2ccccc2C(=O)c2c1cccc2N1CCN(CCO)CC1,-12.4%
24,N#C/C(=C1/CCCN1)c1ccccn1,23%
25,Clc1ccc(CSc2nnc(/C=C/c3ccccc3)o2)c(Cl)c1,-46.7%

row,Compound,cell count reduction
1,Cc1[nH]n(-c2cccc(Cl)c2)c(=O)c1-c1ccc(Cl)cc1,-1.3%
2,COc1cccc(/C=N\Nc2nncc(-c3ccccc3)n2)c1,13.5%
3,COc1ccc(Oc2coc3cc(OC(=O)c4cncc(Br)c4)ccc3c2=O)cc1,17.2%
4,O=C(Cc1ccccc1)Nc1c(C(=O)N2CCCCCC2)cnn1-c1ccccc1,-8.3%
5,CNC(=S)N1N=C(c2ccccc2)CC1c1ccc(Br)cc1 (configuration not stated),-18.6%
6,O=C(C(NS(=O)(=O)c1cccc2nsnc12)c1ccccc1)N1CCN(c2ccccn2)CC1 (configuration not stated),-35.8%
7,CCOc1ccccc1NC(=O)C1CCCN(C(=O)Nc2ccccc2)C1 (configuration not stated),-30.5%
8,CCOC(=O)C1(S(=O)(=O)c2ccc(Cl)cc2)CCN(Cc2ccccc2)CC1,-78.7%
9,Cc1nnc(SCC(=O)NC2CCCC2)s1,22.6%
10,Cc1cccc(N(CC(=O)N2CCOCC2)S(C)(=O)=O)c1,-61.2%
11,COC(=O)CNC(=O)c1ccccc1[N+](=O)[O-],22.7%
12,COc1ccc(C)cc1S(=O)(=O)Nc1cccc(Cl)c1Cl,6.2%
13,COC(=O)C(C)C1Sc2ccccc2NC1=O (configuration not stated),90.9% (active)
14,COc1ccc(F)cc1S(=O)(=O)Nc1ccc2c(c1)OCO2,-1.3%
15,OC(CN1C2=NCCCN2c2ccccc21)c1ccc(Br)cc1 (configuration not stated),8.9%
16,Cc1cccc(C)c1NC(=O)c1ccc(CN2CCc3ccccc3C2)cc1,-6.8%
17,CCOCCCNC(=O)C(NC(=O)c1ccc(=O)[nH]c1)c1ccc(Cl)cc1 (configuration not stated),-8.1%
18,COc1cccc(-c2nnc(SCCOc3ccc4c(C)cc(=O)oc4c3)o2)c1,10.8%
19,COCCCNC(=O)CN1CCN(Cc2ccccc2Cl)C1=O,-10.5%
20,COc1cc(OC)nc(NC(=O)CCl)n1,-85.3%
21,CC(C)(C)c1nc2ccccc2c(=O)n1N1C(=O)c2ccccc2C1=O,-11.3%
22,CSCCC(NC(=O)COc1ccccc1)C(=O)OCC(=O)c1cc2ccccc2o1 (configuration not stated),-13.3%
